B1: GGGC (dsDNA)
DNA 1: GCTATCTAGTGCTCAGTACGCACTGGGGCAGGAAACTTCTGGCAGGACCAGGTCATGAGATCGGAAGAGCACACGTCTGAACTCCAGTCA
DNA 2: TGACTGGAGTTCAGACGTGTGCTCTTCCGATCTCATGACCTGGTCCTGCCAGAAGTTTCCTGCCCCAGTGCGTACTGAGCACTAGATAGC
RNA: AAUUUCUACUCUUGUAGAUAGGAAACUUCUGGCAGGACC
B2: TAGT (dsDNA)
DNA 1: GCTATCTAGTGCTCAGTACGCACTGTAGTAGGAAACTTCTGGCAGGACCAGGTCATGAGATCGGAAGAGCACACGTCTGAACTCCAGTCA
DNA 2: TGACTGGAGTTCAGACGTGTGCTCTTCCGATCTCATGACCTGGTCCTGCCAGAAGTTTCCTACTACAGTGCGTACTGAGCACTAGATAGC
RNA: AAUUUCUACUCUUGUAGAUAGGAAACUUCUGGCAGGACC
B3: GTGG (dsDNA)
DNA 1: GCTATCTAGTGCTCAGTACGCACTGGTGGAGGAAACTTCTGGCAGGACCAGGTCATGAGATCGGAAGAGCACACGTCTGAACTCCAGTCA
DNA 2: TGACTGGAGTTCAGACGTGTGCTCTTCCGATCTCATGACCTGGTCCTGCCAGAAGTTTCCTCCACCAGTGCGTACTGAGCACTAGATAGC
RNA: AAUUUCUACUCUUGUAGAUAGGAAACUUCUGGCAGGACC
B4: TACC (dsDNA)
DNA 1: GCTATCTAGTGCTCAGTACGCACTGTACCAGGAAACTTCTGGCAGGACCAGGTCATGAGATCGGAAGAGCACACGTCTGAACTCCAGTCA
DNA 2: TGACTGGAGTTCAGACGTGTGCTCTTCCGATCTCATGACCTGGTCCTGCCAGAAGTTTCCTGGTACAGTGCGTACTGAGCACTAGATAGC
RNA: AAUUUCUACUCUUGUAGAUAGGAAACUUCUGGCAGGACC
B5: TAAC (dsDNA)
DNA 1: GCTATCTAGTGCTCAGTACGCACTGTAACAGGAAACTTCTGGCAGGACCAGGTCATGAGATCGGAAGAGCACACGTCTGAACTCCAGTCA
DNA 2: TGACTGGAGTTCAGACGTGTGCTCTTCCGATCTCATGACCTGGTCCTGCCAGAAGTTTCCTGTTACAGTGCGTACTGAGCACTAGATAGC
RNA: AAUUUCUACUCUUGUAGAUAGGAAACUUCUGGCAGGACC
B6: TAGC (dsDNA)
DNA 1: GCTATCTAGTGCTCAGTACGCACTGTAGCAGGAAACTTCTGGCAGGACCAGGTCATGAGATCGGAAGAGCACACGTCTGAACTCCAGTCA
DNA 2: TGACTGGAGTTCAGACGTGTGCTCTTCCGATCTCATGACCTGGTCCTGCCAGAAGTTTCCTGCTACAGTGCGTACTGAGCACTAGATAGC
RNA: AAUUUCUACUCUUGUAGAUAGGAAACUUCUGGCAGGACC
B7: TACA (dsDNA)
DNA 1: GCTATCTAGTGCTCAGTACGCACTGTACAAGGAAACTTCTGGCAGGACCAGGTCATGAGATCGGAAGAGCACACGTCTGAACTCCAGTCA
DNA 2: TGACTGGAGTTCAGACGTGTGCTCTTCCGATCTCATGACCTGGTCCTGCCAGAAGTTTCCTTGTACAGTGCGTACTGAGCACTAGATAGC
RNA: AAUUUCUACUCUUGUAGAUAGGAAACUUCUGGCAGGACC
B8: TAGG (dsDNA)
DNA 1: GCTATCTAGTGCTCAGTACGCACTGTAGGAGGAAACTTCTGGCAGGACCAGGTCATGAGATCGGAAGAGCACACGTCTGAACTCCAGTCA
DNA 2: TGACTGGAGTTCAGACGTGTGCTCTTCCGATCTCATGACCTGGTCCTGCCAGAAGTTTCCTCCTACAGTGCGTACTGAGCACTAGATAGC
RNA: AAUUUCUACUCUUGUAGAUAGGAAACUUCUGGCAGGACC
B9: TAAT (dsDNA)
DNA 1: GCTATCTAGTGCTCAGTACGCACTGTAATAGGAAACTTCTGGCAGGACCAGGTCATGAGATCGGAAGAGCACACGTCTGAACTCCAGTCA
DNA 2: TGACTGGAGTTCAGACGTGTGCTCTTCCGATCTCATGACCTGGTCCTGCCAGAAGTTTCCTATTACAGTGCGTACTGAGCACTAGATAGC
RNA: AAUUUCUACUCUUGUAGAUAGGAAACUUCUGGCAGGACC
B10: GGTG (dsDNA)
DNA 1: GCTATCTAGTGCTCAGTACGCACTGGGTGAGGAAACTTCTGGCAGGACCAGGTCATGAGATCGGAAGAGCACACGTCTGAACTCCAGTCA
DNA 2: TGACTGGAGTTCAGACGTGTGCTCTTCCGATCTCATGACCTGGTCCTGCCAGAAGTTTCCTCACCCAGTGCGTACTGAGCACTAGATAGC
RNA: AAUUUCUACUCUUGUAGAUAGGAAACUUCUGGCAGGACC
B11: GTCG (dsDNA)
DNA 1: GCTATCTAGTGCTCAGTACGCACTGGTCGAGGAAACTTCTGGCAGGACCAGGTCATGAGATCGGAAGAGCACACGTCTGAACTCCAGTCA
DNA 2: TGACTGGAGTTCAGACGTGTGCTCTTCCGATCTCATGACCTGGTCCTGCCAGAAGTTTCCTCGACCAGTGCGTACTGAGCACTAGATAGC
RNA: AAUUUCUACUCUUGUAGAUAGGAAACUUCUGGCAGGACC
B12: GGGT (dsDNA)
DNA 1: GCTATCTAGTGCTCAGTACGCACTGGGGTAGGAAACTTCTGGCAGGACCAGGTCATGAGATCGGAAGAGCACACGTCTGAACTCCAGTCA
DNA 2: TGACTGGAGTTCAGACGTGTGCTCTTCCGATCTCATGACCTGGTCCTGCCAGAAGTTTCCTACCCCAGTGCGTACTGAGCACTAGATAGC
RNA: AAUUUCUACUCUUGUAGAUAGGAAACUUCUGGCAGGACC
B13: TAAG (dsDNA)
DNA 1: GCTATCTAGTGCTCAGTACGCACTGTAAGAGGAAACTTCTGGCAGGACCAGGTCATGAGATCGGAAGAGCACACGTCTGAACTCCAGTCA
DNA 2: TGACTGGAGTTCAGACGTGTGCTCTTCCGATCTCATGACCTGGTCCTGCCAGAAGTTTCCTCTTACAGTGCGTACTGAGCACTAGATAGC
RNA: AAUUUCUACUCUUGUAGAUAGGAAACUUCUGGCAGGACC
B14: GTAG (dsDNA)
DNA 1: GCTATCTAGTGCTCAGTACGCACTGGTAGAGGAAACTTCTGGCAGGACCAGGTCATGAGATCGGAAGAGCACACGTCTGAACTCCAGTCA
DNA 2: TGACTGGAGTTCAGACGTGTGCTCTTCCGATCTCATGACCTGGTCCTGCCAGAAGTTTCCTCTACCAGTGCGTACTGAGCACTAGATAGC
RNA: AAUUUCUACUCUUGUAGAUAGGAAACUUCUGGCAGGACC
B15: TCAG (dsDNA)
DNA 1: GCTATCTAGTGCTCAGTACGCACTGTCAGAGGAAACTTCTGGCAGGACCAGGTCATGAGATCGGAAGAGCACACGTCTGAACTCCAGTCA
DNA 2: TGACTGGAGTTCAGACGTGTGCTCTTCCGATCTCATGACCTGGTCCTGCCAGAAGTTTCCTCTGACAGTGCGTACTGAGCACTAGATAGC
RNA: AAUUUCUACUCUUGUAGAUAGGAAACUUCUGGCAGGACC
B16: TACG (dsDNA)
DNA 1: GCTATCTAGTGCTCAGTACGCACTGTACGAGGAAACTTCTGGCAGGACCAGGTCATGAGATCGGAAGAGCACACGTCTGAACTCCAGTCA
DNA 2: TGACTGGAGTTCAGACGTGTGCTCTTCCGATCTCATGACCTGGTCCTGCCAGAAGTTTCCTCGTACAGTGCGTACTGAGCACTAGATAGC
RNA: AAUUUCUACUCUUGUAGAUAGGAAACUUCUGGCAGGACC
B17: GTCC (dsDNA)
DNA 1: GCTATCTAGTGCTCAGTACGCACTGGTCCAGGAAACTTCTGGCAGGACCAGGTCATGAGATCGGAAGAGCACACGTCTGAACTCCAGTCA
DNA 2: TGACTGGAGTTCAGACGTGTGCTCTTCCGATCTCATGACCTGGTCCTGCCAGAAGTTTCCTGGACCAGTGCGTACTGAGCACTAGATAGC
RNA: AAUUUCUACUCUUGUAGAUAGGAAACUUCUGGCAGGACC
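Also: relative affinity from the bound to unbound sequence frequency ratio in Spec-seq.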

The first experiment concerns the target dAsCas12a S542R (Acidaminococcus sp., UniProt U2UMQ6 1-1307, S542R;D908A;E993A;D1235A). The experiment in a line: Spec-seq (native PAGE EMSA with sequencing of bound and unbound); 25 mM Tris-HCl pH 7.4, 150 mM KCl, 5 mM MgCl2, 10% glycerol, 1 mM DTT, 40 ng/uL salmon sperm DNA; 400 nM Cas12a, 480 nM crRNA, 50 nM library, 37 C 1 h; native PAGE at room temperature; high values mean tight binding. Conditions: protein: recombinant.
As for B1, the binding signal is -8.77 lnKA.

As to B2, the binding signal was -8.48 lnKA.

As to B3, the binding signal was -8.13 lnKA.

As for B4, the binding signal is -7.06 lnKA.

Consider B5, for which the binding signal is -8.34 lnKA.

Turning to B6, the binding signal is -8.4 lnKA.

For B7, the binding signal was -7.41 lnKA.

Regarding B8, the binding signal is -8.66 lnKA.

For B9, the binding signal was -8.37 lnKA.

With B10, the binding signal was -8.15 lnKA.

Turning to B11, the binding signal is -6.96 lnKA.

As for B12, the binding signal was -8.85 lnKA.

Take B13: the binding signal was -8.68 lnKA.

B14: the binding signal is -8.28 lnKA.

On to B15, for which the binding signal is -7.87 lnKA.

For B16, the binding signal was -7.71 lnKA.

Consider B17, for which the binding signal is -5.08 lnKA.

Another experiment deals with d-enCas12a (Acidaminococcus sp., UniProt U2UMQ6 1-1307, E174R;S542R;K548R;D908A;E993A;D1235A). The description is as above. Conditions: protein: recombinant.
As for B1, the binding signal was -5.93 lnKA.

In the case of B2, the binding signal was -5.67 lnKA.

On to B3, for which the binding signal was -5.91 lnKA.

In the case of B4, the binding signal is -1.02 lnKA.

For B5, the binding signal was -4.66 lnKA.

On to B6, for which the binding signal was -5.51 lnKA.

Regarding B7, the binding signal is -1.33 lnKA.

Turning to B8, the binding signal was -5.6 lnKA.

For the molecule B9, the binding signal is -5.67 lnKA.

As to B10, the binding signal is -4.86 lnKA.

For the molecule B11, the binding signal is -4.39 lnKA.

Regarding B12, the binding signal was -5.77 lnKA.

For B13, the binding signal is -5.56 lnKA.

As to B14, the binding signal is -5.83 lnKA.

B15: the binding signal was -5.78 lnKA.

B16: the binding signal was -3.12 lnKA.

Turning to B17, the binding signal is -1.42 lnKA.

Another experiment deals with d-enCas12a-Ultra (Acidaminococcus sp., UniProt U2UMQ6 1-1307, E174R;S542R;K548R;M537R;F870L;D908A;E993A;D1235A). The description is as above. Conditions: protein: recombinant.
Consider B1, for which the binding signal was -3.41 lnKA.

As to B2, the binding signal was -3.31 lnKA.

For the molecule B3, the binding signal was -3.47 lnKA.

With B4, the binding signal was -0.362 lnKA.

As to B5, the binding signal was -2.03 lnKA.

Consider B6, for which the binding signal is -3.07 lnKA.

Turning to B7, the binding signal was -0.355 lnKA.

For the molecule B8, the binding signal was -3.37 lnKA.

For the molecule B9, the binding signal was -3.27 lnKA.

With B10, the binding signal was -1.95 lnKA.

In the case of B11, the binding signal is -1.21 lnKA.

As to B12, the binding signal is -3.46 lnKA.

As to B13, the binding signal was -3.25 lnKA.

Take B14: the binding signal was -3.32 lnKA.

In the case of B15, the binding signal was -3.45 lnKA.

On to B16, for which the binding signal was -0.852 lnKA.

For B17, the binding signal is -0.355 lnKA.

Source of the values: PMC8222333, “AsCas12a ultra nuclease facilitates the rapid generation of therapeutic cell medicines”.
